# Data reported in PubChem BioAssay.
# Activity calls are given as the source filed them.
# Tests used:
# [1] = anti-His antibody binders, primary screen, artefact control for SMM control protein annotation, biochemical, small-molecule microarray, 635 nm fluorescence (AID 1128); details: anti-His Alexa647 antibody binding, higher = more signal;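 further: score merges feature fluorescence with signal-to-noise for each printed compound spot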
# [2] = test system: Human papillomavirus type 1a E7 protein (residues 1-88); test: HPV1a E7 small-molecule binders, primary screen, biochemical, small-molecule microarray, residues 1-88, 635 nm (AID 1129); details: small-molecule microarray binding, fluorescence 635 nm; higher = more signal
# [3] = molecular target: Focal adhesion kinase 1 (Homo sapiens) (UniProt Q05397); test: small-molecule microarray binders of FAK, primary screen, biochemical, 635/667 nm fluorescence, BSA, DTT (AID 1130); details: PTK2 binding, 635 nm fluorescence, higher = more signal;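 further: composite of spot emission at 667 nm and signal to noise over triplicate slides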
# Chain of Focal adhesion kinase 1 (Homo sapiens) (Q05397 whole entry, looked up): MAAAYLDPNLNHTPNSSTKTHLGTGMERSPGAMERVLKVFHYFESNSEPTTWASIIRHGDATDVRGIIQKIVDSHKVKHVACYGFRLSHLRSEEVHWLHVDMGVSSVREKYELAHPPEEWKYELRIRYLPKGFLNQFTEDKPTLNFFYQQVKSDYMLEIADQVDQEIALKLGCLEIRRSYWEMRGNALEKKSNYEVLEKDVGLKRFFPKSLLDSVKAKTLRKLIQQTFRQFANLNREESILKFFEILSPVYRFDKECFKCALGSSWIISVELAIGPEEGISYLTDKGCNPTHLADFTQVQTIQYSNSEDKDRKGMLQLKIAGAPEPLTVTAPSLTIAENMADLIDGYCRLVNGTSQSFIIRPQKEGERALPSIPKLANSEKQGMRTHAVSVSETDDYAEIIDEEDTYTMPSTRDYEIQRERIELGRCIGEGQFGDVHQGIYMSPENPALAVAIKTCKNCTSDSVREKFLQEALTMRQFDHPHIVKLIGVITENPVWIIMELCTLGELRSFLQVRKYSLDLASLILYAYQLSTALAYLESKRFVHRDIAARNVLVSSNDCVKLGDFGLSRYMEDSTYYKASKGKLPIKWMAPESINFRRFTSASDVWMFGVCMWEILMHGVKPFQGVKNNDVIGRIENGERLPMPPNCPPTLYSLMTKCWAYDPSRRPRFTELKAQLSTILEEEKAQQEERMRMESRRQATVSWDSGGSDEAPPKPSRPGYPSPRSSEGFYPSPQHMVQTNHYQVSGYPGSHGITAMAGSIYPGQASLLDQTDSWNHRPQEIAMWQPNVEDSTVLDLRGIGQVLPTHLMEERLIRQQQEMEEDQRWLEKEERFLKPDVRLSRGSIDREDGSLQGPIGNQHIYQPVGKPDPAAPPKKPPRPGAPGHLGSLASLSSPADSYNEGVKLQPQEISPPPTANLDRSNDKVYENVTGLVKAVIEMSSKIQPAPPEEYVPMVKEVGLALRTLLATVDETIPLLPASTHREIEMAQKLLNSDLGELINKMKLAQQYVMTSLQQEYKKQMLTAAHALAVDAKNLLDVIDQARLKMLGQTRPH
# [4] = test system: Fibrinogen (Alexa647-labelled); test: fibrinogen binders on compound microarrays, profiling panel, artefact control for SMM control-protein annotation, biochemical, small-molecule microarray, 635/667 nm fluorescence (AID 1131); details: fibrinogen-A647 binding fluorescence, higher = more signal;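 further: z-score merges 667 nm fluorescence with per-spot signal-to-noise over triplicate slides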
# [5] = molecular target: Follistatin (Homo sapiens) (UniProt P19883); test: follistatin binders on small-molecule microarrays, primary screen, biochemical, small-molecule microarray, 635/667 nm fluorescence (AID 1132); details: FST binding, 635 nm fluorescence, higher = more signal
# Chain of Follistatin (Homo sapiens) (P19883 whole entry, looked up): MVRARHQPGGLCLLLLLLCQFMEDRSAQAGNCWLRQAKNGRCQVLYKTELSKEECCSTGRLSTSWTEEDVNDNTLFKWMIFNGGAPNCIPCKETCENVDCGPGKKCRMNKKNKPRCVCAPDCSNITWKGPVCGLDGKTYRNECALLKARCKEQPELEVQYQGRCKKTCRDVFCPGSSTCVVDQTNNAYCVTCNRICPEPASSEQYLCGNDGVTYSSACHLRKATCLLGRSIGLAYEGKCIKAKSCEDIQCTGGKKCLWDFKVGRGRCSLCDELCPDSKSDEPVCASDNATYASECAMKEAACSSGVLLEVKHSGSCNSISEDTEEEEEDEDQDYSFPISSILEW
# [6] = molecular target: Fibroblast growth factor 2 (Homo sapiens) (UniProt P09038); test: FGF2 binders on small-molecule microarrays, primary screen, biochemical, small-molecule microarray, 635/667 nm fluorescence (AID 1133); details: small-molecule microarray binding, FGF2, fluorescence 635/667; higher = more signal
# Chain of Fibroblast growth factor 2 (Homo sapiens) (P09038 whole entry, looked up): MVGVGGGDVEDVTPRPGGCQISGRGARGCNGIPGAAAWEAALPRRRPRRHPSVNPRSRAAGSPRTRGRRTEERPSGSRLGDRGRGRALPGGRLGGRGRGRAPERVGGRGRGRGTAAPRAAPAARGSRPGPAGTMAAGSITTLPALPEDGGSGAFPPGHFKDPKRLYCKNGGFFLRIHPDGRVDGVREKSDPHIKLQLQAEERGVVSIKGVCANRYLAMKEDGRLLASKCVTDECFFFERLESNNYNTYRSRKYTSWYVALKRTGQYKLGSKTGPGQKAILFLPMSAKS
# [7] = mitochondrial membrane potential change in A549 cells, profiling panel, cell-based, JC-1 fluorescence, basal, 24 h, 100 nL (AID 1138); details: higher = more signal;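 further: A549 lung adenocarcinoma cells under basal conditions with no added stimulus; test concentration not given here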
# [8] = test system: Lefty1; test: Lefty1 binders on small-molecule microarrays, primary screen, biochemical, small-molecule microarray, 635/667 nm fluorescence (AID 1139); details: small-molecule microarray binding, fluorescence 635/667; higher = more signal
# [9] = test system: wheat germ agglutinin (Triticum aestivum), Alexa647-labelled; test: wheat germ agglutinin binders on compound microarrays, profiling panel, artefact control for SMM control-protein annotation, biochemical, small-molecule microarray, 635/667 nm fluorescence (AID 1140); details: WGA-A647 binding, 635 nm fluorescence, higher = more signal;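 further: score merges 667 nm feature emission with signal to noise over triplicate slides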
# [10] = molecular target: Luciferin 4-monooxygenase (Photinus pyralis) (UniProt P08659); test: firefly luciferase enzyme inhibitors, primary screen, biochemical, luminescence, purified enzyme, 2006 set (AID 1141); details: SteadyGlo luminescence, 30 min, higher = more signal, called active from +8 up or from −8 down;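 further: cell-free assay with purified firefly luciferase at 100 ng per well in PBS; test concentration not given here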
# Chain of Luciferin 4-monooxygenase (Photinus pyralis) (P08659 whole entry, looked up): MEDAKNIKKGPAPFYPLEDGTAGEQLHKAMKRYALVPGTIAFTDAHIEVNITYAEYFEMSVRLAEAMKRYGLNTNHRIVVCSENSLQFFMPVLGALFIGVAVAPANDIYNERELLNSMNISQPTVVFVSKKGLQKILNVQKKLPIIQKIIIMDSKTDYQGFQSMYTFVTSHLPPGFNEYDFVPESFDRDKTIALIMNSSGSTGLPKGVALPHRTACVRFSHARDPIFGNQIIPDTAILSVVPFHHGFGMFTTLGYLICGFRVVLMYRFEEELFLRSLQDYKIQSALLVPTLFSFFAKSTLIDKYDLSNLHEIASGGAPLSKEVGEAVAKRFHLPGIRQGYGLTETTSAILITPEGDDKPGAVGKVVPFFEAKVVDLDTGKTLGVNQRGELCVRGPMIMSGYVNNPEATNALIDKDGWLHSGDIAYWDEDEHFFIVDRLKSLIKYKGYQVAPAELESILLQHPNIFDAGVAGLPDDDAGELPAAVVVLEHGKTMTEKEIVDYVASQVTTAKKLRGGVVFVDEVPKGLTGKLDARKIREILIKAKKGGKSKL
Compound,composite z-score [1],composite z-score [2],composite z-score [3],composite z-score [4],composite z-score [5],composite z-score [6],z-score [7],composite z-score [8],composite z-score [9],z-score [10]
O=C1[C@H]2[C@H]3[C@H](O)[C@H](O)CC(=NO[C@@H]4O[C@H](CO)[C@@H](O)[C@H](O)[C@H]4O)[C@H]3CC[C@H]2C(=O)N1Cc1ccccc1,0.0948,0.768,0.0406,-0.187,-0.179,0.389,-0.252,0.358,-0.0816,0.589 (inactive)
CC(CCC(=O)OC[C@H]1O[C@H](C#Cc2ccccc2)C=C[C@@H]1Oc1ccc(C)cc1)=NOC[C@@H](O)[C@H]1O[C@@H]2OC(C)(C)O[C@@H]2[C@H]1O,0.418,-0.106,0.0116,-0.38,-0.382,-0.448,0.343,0.131,-0.604,0.29 (inactive)
C#C[C@@H](CC)O[Si](C#Cc1ccc(Oc2ccccc2)cc1)(C(C)C)C(C)C,0.491,0.649,-0.0378,0.15,0.395,0.307,-1.81,0.63,0.299,0.0007 (inactive)
COCC(=C=CC[C@@H](O)c1ccccc1OCCO)CCO,0.0272,0.534,0.208,0.664,0.768,1.46,1.51,0.409,-0.0571,-2.02 (inactive)
CC(C)OC(=O)C=C1C[C@@H](c2ccc(C#N)cc2)O[C@@H](c2ccc(C#N)cc2)O1,1.48,1.22,0.704,0.978,1.31,0.267,-0.356,0.48,0.972,-0.178 (inactive)
O=C1c2ccccc2[C@@]2(Cc3ccccc3N(C3CC3)C2=O)[C@H](c2ccc(CO)cc2)N1Cc1ccccc1C(F)(F)F,0.534,-0.453,0.13,-1.41,-1.41,-1.09,-0.511,-1.32,0.286,0.62 (inactive)
C#C[C@@H]1Oc2ccccc2S(=O)(=O)N2CCC[C@H]12,0.104,-0.283,0.193,-0.635,0.562,0.155,-0.273,0.0495,-0.249,-0.0351 (inactive)
CCc1cc2c(nc1CC)CCN(CCC(C)=NO[C@@H](C)c1cc(-c3c(C)cc(C)cc3C)no1)C2,0.0635,-0.22,-0.0159,0.397,-0.265,-0.2,1.69,0.388,0.0999,-0.887 (inactive)
COC(=O)[C@H](C)NC(=O)CCC1CC(OC(=O)NCc2ccc3c(c2)OCO3)CC2(CCCC(COC(=O)NCCOc3ccccc3)O2)O1 (stereo not given in full),0.486,1.15,0.0281,0.59,0.463,1.09,1.09,0.735,0.262,-0.314 (inactive)
CC(C)=CCCC(C)=CCON=C1C[C@@H](O)[C@@H](O)[C@@H]2[C@@H]3C(=O)N(C[C@@H]4CCCO4)C(=O)[C@@H]3CC[C@@H]12,0.875,1.13,0.121,0.971,1.06,1.07,-0.26,1.26,0.59,0.722 (inactive)
C[C@H](c1ccccc1)N1C(=O)[C@H]2[C@H]3[C@H](O)[C@H](O)CC(=O)[C@@H]3CC[C@H]2C1=O,0.62,-0.0909,0.0546,0.436,0.469,0.51,0.47,0.515,0.286,0.569 (inactive)
COC(=O)C1=C(C)N(Cc2ccccc2)[C@]23O[C@](C(=O)OC)(C(=O)N2[C@@H]1c1ccccc1)[C@H]1CCOC(=O)[C@H]13,0.038,0.192,0.149,0.628,0.384,0.52,0.328,1.41,0.84,-0.431 (inactive)
O=C1C2=CC[C@H]3C(=O)N(Cc4ccc5c(c4)OCO5)C(=O)[C@H]3[C@H]2[C@H](O)[C@@H]2O[C@H]12,1.06,0.383,0.009,0.459,0.281,0.597,0.738,0.408,-0.0306,-0.272 (inactive)
CC(C)(C)OC(=O)CC[C@]1(C(N)=O)COC(c2ccc(OCCCO)cc2)=N1,1.3,0.804,-0.0765,0.29,1.1,1.13,-0.437,-1.08,0.43,-0.0436 (inactive)
O=C1C[C@@H](O)[C@@H](O)[C@@H]2[C@@H]3C(=O)N(Cc4ccc5c(c4)OCO5)C(=O)[C@@H]3CC[C@@H]12,-0.0619,0.459,0.0309,0.197,0.499,0.507,0.481,0.549,-0.107,-0.786 (inactive)
COC(=O)C1(C)C=C2C(=C(c3ccccc3)C(=O)C2C)CN1 (stereo not given),1.57,0.0147,0.0183,0.494,-0.882,-0.253,-0.353,-1.5,0.264,1.89 (inactive)
[N-]=[N+]=Nc1ccccc1C[C@@]1(C(N)=O)N=C(c2ccc(OCCCO)cc2)O[C@@H]1c1ccccc1,0.42,1.02,0.645,-0.367,0.283,-0.403,-0.971,-1.27,0.402,-3.86 (inactive)
CCCNC(=O)OC[C@H]1O[C@H](CCON=CC[C@@H]2C=C[C@H](OC(C)=O)[C@@H](COC(C)=O)O2)C=C[C@@H]1Oc1ccc(OC)cc1,0.731,0.535,0.474,0.733,0.461,0.693,-1.16,0.561,0.462,0.985 (inactive)
CN(C)CCCNC(=O)[C@@H]1c2ccccc2C(=O)N(Cc2cc(F)cc(C(F)(F)F)c2)[C@H]1c1ccc(CO)cc1,0.77,1.07,-0.0288,0.216,1.28,0.309,-0.00183,-0.271,0.039,0.0764 (inactive)
O=C1[C@H]2[C@H]3[C@H](O)[C@H](O)CC(=NO[C@@H]4O[C@H](CO)[C@@H](O)[C@H](O)[C@H]4O)[C@@H]3CC[C@H]2C(=O)N1Cc1ccccc1,-0.58,-0.623,0.593,-0.247,-0.303,0.16,0.129,0.289,-0.0706,0.4 (inactive)
CCOC(=O)NN=C1C[C@@H](O)[C@@H](O)[C@@H]2[C@@H]3C(=O)N(C(C)(C)C)C(=O)[C@@H]3CC[C@@H]12,-0.889,-0.461,0.291,-0.417,-0.686,0.638,0.0179,-0.519,-1.19,0.413 (inactive)
CCN1C(=O)[C@H]2[C@H]3[C@H](O)[C@H](O)CC(=NOC(C)CN4CCCCc5nc(C)c(C)cc54)[C@@H]3CC[C@H]2C1=O (stereo not given in full),2.1,0.0084,0.167,-0.323,0.861,0.541,0.0743,0.672,0.0283,0.161 (inactive)
CO[C@H]1COC(=O)[C@H](C)NC(=O)[C@@H](C)COC(=O)CC=C[C@@H]1C,-0.133,-0.0179,-0.274,-0.177,0.598,1.34,-0.855,0.572,-0.114,0.514 (inactive)
COc1cccc([C@H]2Oc3ccc(OC)cc3C(=NOC(C)CN3CCCc4nc(C)c(C)cc43)[C@@H]2O)c1 (stereo not given in full),2.41,0.857,0.394,-0.712,0.073,0.125,0.128,0.809,-0.299,0.149 (inactive)
CC=CC1=C(CO)[C@H](O)[C@H]2O[C@H]2[C@H]1O,0.189,0.277,-0.0741,-0.0409,0.589,1.06,-0.565,0.871,-0.191,-0.115 (inactive)
N#Cc1ccc(NN2C(C(O)c3cccc4ccccc34)C=CC3C(=O)N(c4ccccc4)C(=O)C32)cc1 (stereo not given),1.06,1.24,0.413,0.965,1.23,-0.24,1.11,0.279,1.24,0.512 (inactive)
O=C(CS)NCCCCCNC(=O)[C@H]1C[C@H]2C(=O)N3CCC[C@H]3C(=O)N2[C@H]1c1cccc(OCCO)c1,3.13,1.11,2.11,0.65,1.45,1.92,0.509,1.65,0.777,-1.22 (inactive)
